Results as given in publication PMC7819943, “Rice protein-binding microarrays: a tool to detect cis-acting elements near promoter regions in rice”.
Over roughly 68,000 sequences, “fluorescence intensity (a.u.)” has its median near 9,100; the highest 2% begin near 16,000. Only a selection was taken, and the highest values are over-represented in it overall.

target: OsWRKY34 (Oryza sativa, UniProt Q0JBA9 1-250); assay: protein-binding microarray (RPBM); PBS, 2% BSA, 51.3 ng/ul salmon testes DNA, 50 uM zinc acetate, 200 nM TF, 25 C, 1 h; high values mean tight binding; settings: protein: recombinant; tags: N-terminal polyhistidine and DsRed monomer fusion (pET32a); label: CyDye5-dUTP incorporated in the synthesized complementary strand; 3' TTTTT single-stranded linker to array surface; dsDNA, one strand shown
Sequence (Q0JBA9 entry or part of it): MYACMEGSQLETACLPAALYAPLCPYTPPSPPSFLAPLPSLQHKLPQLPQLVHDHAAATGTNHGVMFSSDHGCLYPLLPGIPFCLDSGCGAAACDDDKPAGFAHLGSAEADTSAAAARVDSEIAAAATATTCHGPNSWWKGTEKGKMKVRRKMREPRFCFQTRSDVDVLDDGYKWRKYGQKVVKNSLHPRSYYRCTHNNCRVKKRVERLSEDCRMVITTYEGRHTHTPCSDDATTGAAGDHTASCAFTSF
In short: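 Binding signal is defined as the fluorescence intensity of each feature in arbitrary units, read on an Axon 4000B scanner. Transcription factors with N-terminal polyhistidine and DsRed fusions came from E. coli BL21-CodonPlus and were purified on Ni–NTA. They were incubated at 200 nM for 1 h at 25 °C on a custom Agilent array that had been made double-stranded with Cy5-dUTP, with 50 µM zinc acetate present, and the array was washed.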

Sequence	binding signal
TGAAGGGCGGGAGGGGCGTTGCGCGGGAGTGGCCGCGCGGCGGAGTCACCTAGTGCAG	8670 fluorescence intensity (a.u.)
ACGCCGCCGTTGCACTTCTCTGCACGCCATTGATCCGATCCGGAGTCACCTAGTGCAG	8480 fluorescence intensity (a.u.)
CGGTGTCGGATTTTTGGTTGGTTGACGGGGTTTGTGAGGTCGGAGTCACCTAGTGCAG	17500 fluorescence intensity (a.u.)
GATTGTATATGCCTGATAGGACTAGTTAGTGTGTTTTCTTCGGAGTCACCTAGTGCAG	9220 fluorescence intensity (a.u.)
TGTGCTTCTTTTTTTAATTTCTCTCTCTGTTTGCTTCTCTCGGAGTCACCTAGTGCAG	9720 fluorescence intensity (a.u.)
GTTTTTTTTTTTTGGCGCAGGGAGTGGTGGCGTGGTGTGTCGGAGTCACCTAGTGCAG	8170 fluorescence intensity (a.u.)
GTGGAGGTCGGGGTCGGGGAGGATGAGGAGGAGGGTGTGGCGGAGTCACCTAGTGCAG	10100 fluorescence intensity (a.u.)
CACTACCTCAGTATTCTCTACTACTACTCTTTTCTCAGAGCGGAGTCACCTAGTGCAG	8470 fluorescence intensity (a.u.)
GAATTCATACTTTTTCCTATATTTATCTTTGGCCTTAATCCGGAGTCACCTAGTGCAG	8560 fluorescence intensity (a.u.)
GGCTGTTGGGTTTGTGGGCTTGTGCTAGGCGTCCCAGCTACGGAGTCACCTAGTGCAG	17800 fluorescence intensity (a.u.)
GGTTTTCATGGTGCTGTGGATGTTCACTAGCTTTGGAGGGCGGAGTCACCTAGTGCAG	10900 fluorescence intensity (a.u.)
ATTTTAATATTTGACGCCGTTGACTTTTTGTATGTTTGACCGGAGTCACCTAGTGCAG	42500 fluorescence intensity (a.u.)
GGCGAGTGGCGGATTTGTTTTTGGTTTGTTTTTGAGTTTGCGGAGTCACCTAGTGCAG	9060 fluorescence intensity (a.u.)
CTATGGTTTGGTTTGAATTTTACTGTTGTATGCTGTTCCCCGGAGTCACCTAGTGCAG	8660 fluorescence intensity (a.u.)
TGCACCTGGCCGCGTTGACCGTTCGAAATGTATATATTCCCGGAGTCACCTAGTGCAG	19600 fluorescence intensity (a.u.)
GGCGAGGGGAGAAGAGAAGAGGTGGGTGAGGTGGGGTTTCCGGAGTCACCTAGTGCAG	12800 fluorescence intensity (a.u.)
AAAAACGTCTCAATTGTAAGCTCACTATCTAACAATTTTCCGGAGTCACCTAGTGCAG	11200 fluorescence intensity (a.u.)
CCATATCGTTTTGACGTTTTTAGTGTAGGTCAATTTATAGCGGAGTCACCTAGTGCAG	8170 fluorescence intensity (a.u.)
ATCCTAAAATGTTTGACACCATTGACTTTTTTAAAAATGTCGGAGTCACCTAGTGCAG	8790 fluorescence intensity (a.u.)
CACTATTCCTTTCCGGATTGCTTCTGCGTTCTACTTGATGCGGAGTCACCTAGTGCAG	11000 fluorescence intensity (a.u.)
GATGGCCTTGACCATGCAGAAACAGGCATGGTTTCCTTCGCGGAGTCACCTAGTGCAG	64500 fluorescence intensity (a.u.)

Sequence	binding signal
AGTTACCGTTCTAGTCAGGGGCGGATCCAGCGTGGGGCGGCGGAGTCACCTAGTGCAG	12600 fluorescence intensity (a.u.)
ACTCCCTTGCTTTTTCTCGCTATCAATCACAATAATCCAACGGAGTCACCTAGTGCAG	9590 fluorescence intensity (a.u.)
CGTTGACTTTTTAGCACATGTTTGACCGTTCGTCTTATTCCGGAGTCACCTAGTGCAG	29000 fluorescence intensity (a.u.)
ATTGGGTTCTTGGAGCTGTTGGATTGGGTTTTTTTGGGAGCGGAGTCACCTAGTGCAG	9180 fluorescence intensity (a.u.)
CTCGCGCGTGCCCGCCTCTGCTGTTCTTTCTCTCGCCCTCCGGAGTCACCTAGTGCAG	11400 fluorescence intensity (a.u.)
ATTTTCTTTAAGAGATGTTCTTGTCTGTTGTCAGGTTTGTCGGAGTCACCTAGTGCAG	9670 fluorescence intensity (a.u.)
CGCGGTGTGCCGGGGAGGGAGGTGGTGGTTGAGGTTGAGGCGGAGTCACCTAGTGCAG	11700 fluorescence intensity (a.u.)
TGGCCGGGAGGGTTGGCCCTTGTGGTTTCGGGGTTTGGTTCGGAGTCACCTAGTGCAG	15900 fluorescence intensity (a.u.)
CCCAGGTAGGATATGTGTATGTGTTTATATGGGTGAGTCTCGGAGTCACCTAGTGCAG	9300 fluorescence intensity (a.u.)
GCCTGCCTGTCTGCCTCCGCGTCTTTTCTGCTGCCCACATCGGAGTCACCTAGTGCAG	19500 fluorescence intensity (a.u.)
AAAGCCGTCGTATTGTCATCCGCCGCTCGCTGACTCATTCCGGAGTCACCTAGTGCAG	8310 fluorescence intensity (a.u.)
GGATCTCGTTTGTCTGGTTTTCGTAAGTTGAGGGACGGGTCGGAGTCACCTAGTGCAG	8380 fluorescence intensity (a.u.)
CGTTGACTTTTTTAAATATATAATTATTAATTTTTTTTCTCGGAGTCACCTAGTGCAG	23900 fluorescence intensity (a.u.)
CTCTATTCGTTTTTCATATTATAAGTCGTTTGACGTTTTTCGGAGTCACCTAGTGCAG	9170 fluorescence intensity (a.u.)
TTATATGATGTTGTTGACTTTTTGACAAATGTTTAATCATCGGAGTCACCTAGTGCAG	8810 fluorescence intensity (a.u.)
GAGGAGGTTGGGTTCTTGATCGGTGTCGGATTTTTGGTTGCGGAGTCACCTAGTGCAG	10800 fluorescence intensity (a.u.)
GATGGCTACCTAGCTGACACGCAACGCCGGCCTCCGGATCCGGAGTCACCTAGTGCAG	10600 fluorescence intensity (a.u.)
GACTTTATATGTGACTTTTTTTTTAACTTTTTCATAATTTCGGAGTCACCTAGTGCAG	9730 fluorescence intensity (a.u.)
TGCTGCTACTACATGTGGTGTGGGTGGTATGGTAGGGCCCCGGAGTCACCTAGTGCAG	9060 fluorescence intensity (a.u.)
ACTGTGAATGTGTGACTAAATGGGCCGAGCCCAACTACTACGGAGTCACCTAGTGCAG	9860 fluorescence intensity (a.u.)
TTGTTGGCTCAATATAGTTATCCTCCTTTGACCCAGTTAACGGAGTCACCTAGTGCAG	9120 fluorescence intensity (a.u.)

Sequence	binding signal
CGTTTTCTTTTTTCTTCCTCGCTTTCTCTCTCTCTCTCTCCGGAGTCACCTAGTGCAG	11600 fluorescence intensity (a.u.)
CCTCGCTCTCCATGGTGGTGGTGGTGGTCAGGTGGTGGGGCGGAGTCACCTAGTGCAG	18800 fluorescence intensity (a.u.)
GCGCGCGGGTGAGGAGGAGGAGGGGATGGGGAGGGGCCCGCGGAGTCACCTAGTGCAG	17700 fluorescence intensity (a.u.)
ACGGTGGCGTTGTGCCCTGTGATGGTGTCCGCGTTGTGTCCGGAGTCACCTAGTGCAG	8990 fluorescence intensity (a.u.)
ATACGAGCCAAAGACCGTTGACAAGCTAGTCAACAGTCATCGGAGTCACCTAGTGCAG	8910 fluorescence intensity (a.u.)
CAAACAAAATGGGTTTCTTCTTACGGTTGTGGGCTTTTTCCGGAGTCACCTAGTGCAG	17400 fluorescence intensity (a.u.)
TTGAATTTTCAGTTTTCTTGTGCGTGTTTCCTTGTCATTTCGGAGTCACCTAGTGCAG	9140 fluorescence intensity (a.u.)
ATTTCCAAGCTCTCTTTGCAGTTACTCCTCGGTGTGCTCCCGGAGTCACCTAGTGCAG	8250 fluorescence intensity (a.u.)
TAAATGTTTAACGTCGTTGACTTTTTTAAACATGTATGACCGGAGTCACCTAGTGCAG	19200 fluorescence intensity (a.u.)
TTGTTTGCACCGGTTTTGACAGTTCAGGGATCGGTTGTATCGGAGTCACCTAGTGCAG	8200 fluorescence intensity (a.u.)
TGGGTGGGTTGGGTGGGTGGGTGGGTGCGCGGCGGGTATGCGGAGTCACCTAGTGCAG	32800 fluorescence intensity (a.u.)
GTGTGTTATTTTCTTCCACTCTTTAGTTTTCACTTTTTGACGGAGTCACCTAGTGCAG	9240 fluorescence intensity (a.u.)
TGATCTTTTGTTTCCTGCTTGGTATAGTATAAGCTCTCATCGGAGTCACCTAGTGCAG	8800 fluorescence intensity (a.u.)
TTGTGTATTGGTGCTGTCGGTGCATGGGTGGTGGTTTTTTCGGAGTCACCTAGTGCAG	20700 fluorescence intensity (a.u.)
GGGTGGGGAAGAAGAGGGGAAGCGGGGAGGAGGAGAGGGACGGAGTCACCTAGTGCAG	9680 fluorescence intensity (a.u.)
ACACCGTTGACTTTTTAGCACGTGTTTGACCGTTCACCTTCGGAGTCACCTAGTGCAG	26900 fluorescence intensity (a.u.)
TTCTGTTTGGGTTTTGATTTGTTTCGGTTTGGCTGTTCTTCGGAGTCACCTAGTGCAG	10600 fluorescence intensity (a.u.)
CTTCTGCTTCTGGTTCTGGTTCGCCTTCCTAGTTCCTACCCGGAGTCACCTAGTGCAG	8330 fluorescence intensity (a.u.)
CGTGTGGTTGATTGTGTGTGCGAGCCGAATGCTGCCTACTCGGAGTCACCTAGTGCAG	9260 fluorescence intensity (a.u.)
GTCTTATTGTGGTTGGGAGTTTAACGGTGTACCGAAGAAACGGAGTCACCTAGTGCAG	8780 fluorescence intensity (a.u.)
CCCGCGGCGGCGGGGTGGAGGCGACGGCGGTGGTGGTGGGCGGAGTCACCTAGTGCAG	8590 fluorescence intensity (a.u.)

Sequence	binding signal
CGGTTTCGTTTGAGATTTTTTTTTGGTGGTTTTGATTTCGCGGAGTCACCTAGTGCAG	8640 fluorescence intensity (a.u.)
TCGTCGTGTTCGTGTTTTTTTTCTTCCAATCTGCGCGCGTCGGAGTCACCTAGTGCAG	8990 fluorescence intensity (a.u.)
AGATCAGGTTTTCTCTTTGGTTGATTGTGTGTGGAAGATCCGGAGTCACCTAGTGCAG	10100 fluorescence intensity (a.u.)
TCTTACTCTCTCCATCCCAAAATGTTTGACGCCGTTGACTCGGAGTCACCTAGTGCAG	13400 fluorescence intensity (a.u.)
TCCTGTGTTTTTTCTGTGTTTTGCAATCCTCTGTTTTACACGGAGTCACCTAGTGCAG	10900 fluorescence intensity (a.u.)
CCTCTCGGGCGCCTCTCCTCTCCATCATTCCTCCCACTGCCGGAGTCACCTAGTGCAG	9880 fluorescence intensity (a.u.)
TTGCATTTTTGACTGTTTGCGTTGACTCCCTCACTTCTTCCGGAGTCACCTAGTGCAG	16400 fluorescence intensity (a.u.)
ATACTCGCTCCGTGTTTTAATATATGACGCTGTTGATTTTCGGAGTCACCTAGTGCAG	12700 fluorescence intensity (a.u.)
TGGTTTTCTGTTTTCTTGGTTTTGGGTGGTGGCAGTTGACCGGAGTCACCTAGTGCAG	23200 fluorescence intensity (a.u.)
GGATTTCCTGGGCGGGCGGGGCGCGGATAAGGGGTGTGTGCGGAGTCACCTAGTGCAG	17000 fluorescence intensity (a.u.)
TATGCATACTTTTTTATCACTGTAGTTACTAGCTAAGATCCGGAGTCACCTAGTGCAG	9000 fluorescence intensity (a.u.)
CCGGGTTCCTGTTTTTTCAACGCATGCACACTTTAATCTACGGAGTCACCTAGTGCAG	9290 fluorescence intensity (a.u.)
GGTGAGCTCTCTTTAATGCATATACACAGCAGCCTATTGCCGGAGTCACCTAGTGCAG	8440 fluorescence intensity (a.u.)
GCGCGGCGGCGGTGGGGTGGTAGTGGTGGTGGGTGGAATGCGGAGTCACCTAGTGCAG	13500 fluorescence intensity (a.u.)
GGTTTTTCCTAGTTTTGAGATTTACGTGCTATTTTGTGAACGGAGTCACCTAGTGCAG	8950 fluorescence intensity (a.u.)
ACTTCACCGGTTTCCGGCGTCCGGCGCGGCGCCTGCAGAACGGAGTCACCTAGTGCAG	9530 fluorescence intensity (a.u.)
CACATATCGTTTAAATTTTCGACTTGACCGTTTTTCAATTCGGAGTCACCTAGTGCAG	9550 fluorescence intensity (a.u.)
CTCATCCGAGTGGGTGGGCGGGGAGAGATCTAGGGCTTGCCGGAGTCACCTAGTGCAG	11700 fluorescence intensity (a.u.)
TTGACGCCGTTGACTTTTTAATACATGTTTGACCATTCGTCGGAGTCACCTAGTGCAG	44300 fluorescence intensity (a.u.)
GGGCGTGGTGGTGGTGGTGGTGGTTATACGGTTTTCGGTTCGGAGTCACCTAGTGCAG	25900 fluorescence intensity (a.u.)
ATGTTGCCCTTTGTTCTGCTGTTTCCTGGTTATATGGGATCGGAGTCACCTAGTGCAG	17500 fluorescence intensity (a.u.)
